The whole screen tested about 3,400 compounds, of which about 840 (25%) were called active. Inconclusive results (about 11%) are left out. The list is a sample of the results. Entries with a potency or affinity are not part of this list. A number with no mark means an inactive call.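 The calls were made as follows: active = fitted half-maximal concentration of signal decrease at or below twice the sample's top tested concentration; inconclusive = flat curve between -70 and -30 percent, or poor fit; inactive = flat within 30 percent, signal rise, or potency above limit.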

The assay is described as follows: T. gondii growth inhibition with IFN-gamma, dose response, cell-based, ME49Luc, HeLa, luciferase, 72 h (AID 1259418). Conditions: T. gondii ME49Luc in IFN-y HeLa, hits give low values, -100% = high-dose IFN-γ control wells; at 19.5 µM unless noted.
For the compound `Cc1nc(CCNC(=O)C2CCN(S(=O)(=O)c3cnn(C(F)F)c3C)CC2)cs1`, the max activity was 8.74% [at 0.68 µM].

Turning to `Cc1ccoc1C(=O)N1CC[C@H]2CO[C@@H](CN3CCN(C)CC3)[C@@H]2C1`, the max activity was 14.9%.

`COc1cc(OC)c(NC(=O)COc2nc(C)nc3ccccc23)cc1Cl`: the max activity was 39.9%.

Consider `CCc1nc(OCC(=O)Nc2ccccc2OC)c2ccccc2n1`, for which the max activity was 14.6% [at 0.35 µM].

With `CSc1cccc(NC(=O)COc2nc(C)nc3ccccc23)c1`, the max activity was 16.7% [at 5 µM].

As for `CCOc1ccc(-c2nc(CN3CCN(C(=O)Nc4ccc(C)c(Cl)c4)CC3)c(C)o2)cc1`, the max activity was 18% [at 0.16 µM].

On to `CCOc1ccc(-c2nc(CN3CCN(C(=O)Nc4ccccc4Cl)CC3)c(C)o2)cc1`, for which the max activity was 227%.

As for `Cc1ccc(-c2nc(CN3CCN(C(=O)Nc4ccc(C)cc4Cl)CC3)c(C)o2)cc1`, the max activity is 13.8% [at 2.6 µM].

As to `CCOc1ccc(-c2nc(CN3CCN(C(=O)Nc4cccc(C)c4)CC3)c(C)o2)cc1`, the max activity was 6.07%.

Consider `Cc1ccc(C(=O)Nc2c(C(=O)N3CCN(c4ncccn4)CC3)[nH]c3ccccc23)cc1`, for which the max activity is 15.6% [at 0.68 µM].

Turning to `COc1cccc(CNC(=O)COc2nc(C)nc3ccccc23)c1OC`, the max activity was 25.6%.

Turning to `COc1ccc(-c2nc(Nc3cc(C)cc(C)c3)c3ccccc3n2)cc1`, the max activity is -19.1% [at 0.35 µM].

Consider `Brc1ccc(Nc2c3ccccc3nc3ccccc23)cc1`, for which the max activity is 36.4% [at 5 µM].

On to `CN1CCN(C(=O)c2nn(C)c3c2CCN(S(C)(=O)=O)C3)CC1`, for which the max activity is 18.7% [at 10 µM].

For the compound `O=C(Cc1ccccn1)N1CC(=O)N2[C@H](C1)[C@@H](c1ccc(C#CCC3CCCC3)cc1)[C@@H]2CO`, the max activity was 6.79% [at 0.3 µM].

For the compound `Cc1ccc(-c2coc(-c3ccc(NC(=O)NCc4cccc(F)c4)cc3)n2)c(C)c1`, the max activity was 17.3%.

As to `Cc1ccc(C)c(-c2coc(-c3ccc(NC(=O)Nc4ccccc4F)cc3)n2)c1`, the max activity was -23.6% [at 0.16 µM].

For the compound `Cc1ccc(-c2coc(-c3ccc(NS(=O)(=O)c4cccc(Cl)c4)cc3)n2)cc1C`, the max activity is -24.2% [at 0.35 µM].

Regarding `CCc1c(C)sc2c1CCN(Cc1nc(-c3cccc(C)c3)oc1C)C2c1ccccc1` (stereo unspecified), the max activity is 5.74% [at 10 µM].

For `COc1ccc(CCNC(=O)CC2Nc3c4ccccc4nc(=S)n3C2=O)cc1OC` (stereo unspecified), the max activity is 17% [at 0.16 µM].

In the case of `CCc1ccc2c(c1)cc(S(=O)(=O)c1ccccc1)c(=O)n2CC(=O)NCc1ccc(F)cc1`, the max activity is 15.5%.

Consider `Cc1ccc(C(=O)Nc2ccc(-c3nc(-c4ccc(C)cc4)co3)cc2)cc1`, for which the max activity was 113% [at 10 µM].

On to `O=C(CCn1nnc2cc(-c3noc(-c4cccc5[nH]ccc45)n3)ccc21)N1CCCC1`, for which the max activity is 43%.

Consider `O=C1CCc2cc(S(=O)(=O)Nc3ccc4c(c3)OCCO4)cc3c2N1CCC3`, for which the max activity is -30% [at 0.16 µM].

`Cc1cc(C)c(NS(=O)(=O)c2cc3c4c(c2)CCC(=O)N4CCC3)c(C)c1`: the max activity is 8.39%.

Turning to `Cc1ccc(NS(=O)(=O)c2cc3c4c(c2)CCC(=O)N4CCC3)cc1C`, the max activity was -11.9%.

On to `Cc1ccc(NS(=O)(=O)c2cc3c4c(c2)CCC(=O)N4CCC3)c(C)c1`, for which the max activity was 4.48% [at 2.6 µM].

For the compound `O=C1CCc2cc(S(=O)(=O)NCc3ccc4c(c3)OCO4)cc3c2N1CCC3`, the max activity was -19.9% [at 2.6 µM].

Consider `Cc1cccc(C)c1NS(=O)(=O)c1cc2c3c(c1)CCC(=O)N3CCC2`, for which the max activity was -22%.

Take `COc1ccc(CNS(=O)(=O)c2cc3c4c(c2)CCC(=O)N4CCC3)cc1`: the max activity is -13.1% [at 10 µM].

`CCOc1cccc(-c2noc(-c3nnn(Cc4nc(-c5ccccc5)oc4C)c3C)n2)c1`: the max activity was 8.01%.

As for `COc1ccc(-c2nc3c(s2)CN(S(=O)(=O)c2cccc(Cl)c2)CC3)cc1`, the max activity is -9.33% [at 2.6 µM].

Take `COc1ccc(-c2nc(Cn3nnc(-c4nc(-c5ccccc5Cl)no4)c3C)c(C)o2)cc1`: the max activity was -7.3% [at 1.35 µM].

Regarding `CCCCc1ccc(Nc2ncnc3c2cnn3-c2ccccc2)cc1`, the max activity is -7.99% [at 0.68 µM].

Turning to `COc1ccc(NC(=O)CN2CCC3(CC2)N=C(c2ccc(F)cc2)C(=O)N3)cc1Cl`, the max activity was -24% [at 0.16 µM].

Turning to `CCc1nc(OCC(=O)Nc2ccccc2CC)c2ccccc2n1`, the max activity was 28.5%.

Take `O=C(CC1CCCC1)Nc1ccc2c(c1)CCC(=O)N2`: the max activity was 12.2%.

Turning to `Cc1oc(-c2cccc(Cl)c2)nc1Cn1nnc(-c2nc(-c3ccccn3)no2)c1C`, the max activity is -10.2% [at 5 µM].

For `COc1ccccc1-c1ccc(C2[C@@H]3CN(C(=O)c4ccncc4)C[C@H]2N3)cc1` (stereo partly specified), the max activity was 32.2%.

With `COc1ccc(C(=O)N2CCC3(CC2)Nc2cc(F)ccc2-n2cccc23)cc1`, the max activity was -22% [at 0.16 µM].

As for `COc1ccc(-c2ccc(C3[C@@H]4CN(C(=O)c5cnccn5)C[C@H]3N4)cc2)cc1` (stereo partly specified), the max activity is 10.5% [at 10 µM].

With `CCOC(=O)CSc1nc(NCc2ccc(OC)cc2)c2ccccc2n1`, the max activity was 20.1% [at 10 µM].

For `Cc1ccc2c(c1C)-n1cccc1C1(CCN(C(=O)Cc3ccc(F)cc3)CC1)N2`, the max activity is 11.4% [at 0.68 µM].

As for `O=C(Nc1cncc(-c2nc3ccccc3o2)c1)c1cccc(Cl)c1`, the max activity is 14.2% [at 0.16 µM].

As to `COc1ccc(S(=O)(=O)N2CCCCN3[C@H](C2)[C@@H](c2ccc(C#CCC(C)C)cc2)[C@@H]3CO)cc1`, the max activity is 177% [at 10 µM].

In the case of `Cc1cccc(NC(=O)N2CCc3nc(-c4ccccc4)sc3C2)c1`, the max activity was -11.3% [at 0.35 µM].

In the case of `CCOc1ccc(CC(=O)Nc2ccc(-c3nc(-c4ccccc4)co3)cc2)cc1OCC`, the max activity was 30.5% [at 10 µM].

On to `Cc1ccc(NC(=O)CN2CCC3(CC2)N=C(c2ccc(F)cc2)C(=O)N3)cc1C`, for which the max activity is -13.8% [at 1.35 µM].

Regarding `COc1ccccc1-c1nc(Cn2nnc(-c3nc(-c4ccc(C(F)(F)F)cc4)no3)c2C)c(C)o1`, the max activity was 8.9%.

Turning to `COc1cccc(NC(=O)Nc2ccc(-c3nc(-c4ccccc4)co3)cc2)c1`, the max activity was 66.2%.

`C=CCO[C@@H]1CCN(c2cc(OC)ncn2)[C@H]1Cc1cnn(C)c1`: the max activity was 25.2%.

As for `CC=Cc1ccc2n(c1=O)C[C@H]1[C@H](CO)[C@@H](C(=O)Nc3ccc(-c4ccccc4)cc3)[C@@H]2N1C(=O)CC` (mixture of isomers), the max activity was 25.5%.

For `Clc1ccc(CSc2nc(NCc3ccccc3)c3ccccc3n2)cc1`, the max activity was 30.6% [at 2.6 µM].

Turning to `COc1ccc(CNc2nc(SCc3ccccc3Cl)nc3ccccc23)cc1`, the max activity was 17.2%.

As for `Clc1cccc(CSc2nc(NCCc3ccccc3)c3ccccc3n2)c1`, the max activity is -7.56% [at 0.16 µM].

With `Clc1ccc(CSc2nc(NCCc3ccccc3)c3ccccc3n2)cc1`, the max activity is 29.6% [at 2.6 µM].

For the compound `COc1ccc(CCNc2nc(SCc3cccc(F)c3)nc3ccccc23)cc1OC`, the max activity is 12% [at 5 µM].

For the compound `Clc1ccc(CNc2nc(SCc3ccc(Cl)cc3)nc3ccccc23)cc1`, the max activity was 7.58% [at 2.6 µM].

As for `Cc1cccc(-c2nc(Cn3nnc(-c4nc(-c5ccc(Cl)cc5)no4)c3C)c(C)o2)c1`, the max activity was 25.6%.

`O=C(NCCc1csc(-c2ccccc2)n1)C1CCN(C(=O)CCc2ccccc2)CC1`: the max activity was -11.1%.

`CCCCC[C@H](CC(=O)NO)C(=O)N[C@H](C(=O)N1CCC[C@H]1CO)C(C)C`: the max activity was 15.6%.

As to `CCOc1ccccc1-c1nc(Cn2c(=O)c3c(C)cc(C)nc3n(-c3ccccc3)c2=O)c(C)o1`, the max activity was 5.33% [at 0.16 µM].

For the compound `CC[C@H](C(=O)N1CCCC[C@H]1C(=O)O[C@H](CCc1ccc(OC)c(OC)c1)c1cccc(OCC(=O)NCCNC(=O)COc2cccc([C@@H](CCc3ccc(OC)c(OC)c3)OC(=O)[C@@H]3CCCCN3C(=O)[C@@H](CC)c3cc(OC)c(OC)c(OC)c3)c2)c1)c1cc(OC)c(OC)c(OC)c1`, the max activity is -14% [at 5 µM].

For `Cc1ccc(C)c(-c2coc(-c3ccc(NC(=O)NC4CCCCC4)cc3)n2)c1`, the max activity was 6.93% [at 0.16 µM].

For the compound `N#Cc1cccc(-c2ccc3c(c2)[C@H]2[C@H](CCN2Cc2ccc4c(c2)OCO4)[C@@H](CO)N3)c1`, the max activity was 21.2% [at 10 µM].

Take `N#Cc1cccc(-c2ccc3c(c2)[C@H]2[C@H](CCN2Cc2ccc4c(c2)OCO4)[C@H](CO)N3)c1`: the max activity was 17.9% [at 10 µM].

Consider `CCCC#Cc1ccc([C@@H]2[C@H]3CN(C(=O)Nc4cccc(F)c4)CC(=O)N3[C@H]2CO)cc1`, for which the max activity is 7.32% [at 0.16 µM].

In the case of `C/C=C/c1ccc([C@H]2[C@H]3CN(C(=O)Nc4cccc(OC)c4)CC(=O)N3[C@H]2CO)cc1`, the max activity was -12% [at 21 µM].

With `C/C=C/c1ccc([C@@H]2[C@@H](CO)N3C(=O)CN(C(=O)Nc4cccc(OC)c4)C[C@@H]23)cc1`, the max activity was 27% [at 10 µM].

For `CC(C)CC(=O)N1CCC(C(=O)NCCc2csc(-c3cccs3)n2)CC1`, the max activity was 7.82%.

For the compound `Cc1ccc(C)c(-c2coc(-c3ccc(NC(=O)Nc4ccc5c(c4)OCO5)cc3)n2)c1`, the max activity is 81.1%.

These data come from PubChem BioAssay AID1259418 (Broad Institute, 2018).
